In PubChem BioAssay AID2315 (National Center for Advancing Translational Sciences (NCATS), 2010) one finds inhibition data, which are given here for 95 compounds.

Each structure is given as a SMILES string. Among all 290,000 compounds or so, about 27,000 (9.3%) were called active. This excerpt belongs to a sample that is enriched for actives. Unmarked numbers belong to inactive results. Cut-off read from the data, not from the text of the source: active = inhibition mostly above about 28% (no sharp cut-off); inactive = mostly below about 43%.

The experiment is described as follows: A qHTS for Small Molecule Inhibitors of Shiga Toxin. For inhibition: 0% is about no effect. To be noted: Vero cells, Shiga toxin protein synthesis inhibition reporter; at 38.7 µM, hits give high values.
Turning to `Cc1cccc(NC(=O)c2ccc3c(=O)n(CC4CCCO4)c(=S)[nH]c3c2)c1` (stereo not given), the inhibition (as a rule, the drop in the measured response relative to a control, in per cent) is -1%.

With `COc1ccc(C(=O)Nc2ccccc2C(=O)N2CCN(c3ccccc3)CC2)cc1`, the inhibition was -6.97%.

For the compound `COc1cccc(N(CC(=O)N2CCc3ccccc3C2)S(C)(=O)=O)c1`, the inhibition is -19.6%.

For the compound `C/C(CC(=O)NC(C)(C)C)=N\NC(=O)c1ccco1`, the inhibition was 70.6% (active).

Turning to `O=C(C1CC(=O)N(c2ccc(Br)cc2)C1)N1CCCC1` (stereo not given), the inhibition was -22.5%.

On to `Cc1cccc(C)c1NC(=S)N1CCCCCC1`, for which the inhibition was -6.49%.

Regarding `CCOC(=O)c1ccccc1NC(=O)COC(=O)CCC(=O)N1CCOCC1`, the inhibition was -9.24%.

With `c1ccc(CSc2nnc(-c3ccco3)n2Cc2ccccc2)cc1`, the inhibition is 94.3% (active).

Turning to `COc1ccc(SCc2noc(C(=O)NCC3CCCO3)c2C(=O)O)cc1` (stereo not given), the inhibition is -6.14%.

Take `Cc1cc(=O)[nH]c2nnnn12`: the inhibition is -3.63%.

Turning to `Cc1ccc(N2CCN(c3ccc(C)cc3)C2c2ccccn2)cc1`, the inhibition was 57.4% (active).

Turning to `CN(C(=O)CC1C(=O)NCCN1Cc1ccc(F)cc1Cl)C1CCCCC1` (stereo not given), the inhibition is -14.2%.

On to `Cc1ccc(-n2cc(CN(C)Cc3nccn3C)c(-c3cccc(C)c3)n2)cc1`, for which the inhibition is -6.37%.

Consider `COc1ccc(OC)c(NC(=O)c2ccc3c(c2)CCN3S(C)(=O)=O)c1`, for which the inhibition is -5.31%.

Regarding `Cc1cc(F)ccc1NC(=S)NCCc1ccccc1`, the inhibition is 6.98%.

As for `COc1ccccc1NC(=O)c1ccc(C)s1`, the inhibition was 73.7% (active).

In the case of `COC(=O)c1sc(-c2ccc(C(C)(C)C)cc2)cc1NC(=O)/C=C/C(=O)O`, the inhibition was 108% (active).

Take `COC(=O)c1c(NC(=O)CCCC(=O)O)sc2c1CCCCC2`: the inhibition is -0.986%.

With `CCCn1nnc(NC(=O)COc2ccc(CC)cc2)n1`, the inhibition is 3.59%.

For the compound `Cc1nc(-c2ccc(Cl)cc2)sc1C1(C)CC(c2ccccc2F)=NO1` (stereo not given), the inhibition was 42% (active).

As to `CCOC(=O)c1ccccc1NC(=O)CC1Nc2ccccc2NC1=O` (stereo not given), the inhibition was -1.95%.

Take `O=C(NCc1cccnc1)C(=O)Nc1nc(-c2ccccc2)cs1`: the inhibition was 98% (active).

Consider `CCCCCC(O)(CCN1CCCCC1)c1ccccc1` (stereo not given), for which the inhibition was -8.74%.

Turning to `COc1cc(S(=O)(=O)Nc2ncn[nH]2)ccc1Cl`, the inhibition is -3.71%.

Turning to `N#Cc1c(NC(=O)C2CC(Cl)=CCC2C(=O)O)sc2c1CCCCC2` (stereo not given), the inhibition was 18.3%.

For the compound `O=C(Cn1cnc([N+](=O)[O-])n1)NCCc1ccccc1`, the inhibition was 17.3% (active).

For `COc1ccc(N(C(=O)c2cccnc2)S(=O)(=O)c2ccc(OC)c(OC)c2)cc1`, the inhibition is -7.61%.

For the compound `COc1cccc(C(=O)NNS(=O)(=O)c2ccc(F)cc2)c1`, the inhibition was 0.43%.

On to `C(=N\Nc1ccc2ccccc2n1)/c1ccc2c(c1)OCO2`, for which the inhibition was 4.21%.

For the compound `Cn1c(CNC(=O)c2ccco2)nnc1SCC(=O)N1CCN(c2ccccc2)CC1`, the inhibition was 4.34%.

As to `COc1ccc(S(=O)(=O)NC(C)C(=O)N2CCCCCC2)cc1` (stereo not given), the inhibition is -16.1%.

With `O=C(NNC(=O)C1C2CCC(C2)C1C(=O)O)c1ccc(Cl)cc1` (stereo not given), the inhibition was 57.3% (active).

Turning to `CCOc1ccc(NC(=O)CCC(=O)NNC(=O)NC2CCCCC2)cc1`, the inhibition was -9.72%.

As for `COc1cc(NC(=O)c2ccc(-c3csc(C)n3)cc2)c(OC)cc1Cl`, the inhibition is -19.7%.

Take `Cc1noc(C)c1-c1ccc2ncnc(NCc3ccc(F)c(F)c3)c2c1`: the inhibition is 10.1%.

With `COC(=O)C1=CN(Cc2ccc(OC)cc2)C=C(C(=O)OC)C1c1ccc(O)c(OC)c1`, the inhibition is -14.4%.

For `O=C1OC2(CCCCC2)CC2=C1C1O[C@](c3ccsc3)(Cc3ccccc31)O2`, the inhibition result is “inactive”.

In the case of `CCCOc1ccc(NC(=O)C2CCCNC2=O)cc1` (stereo not given), the inhibition was 25.7%.

`CCc1ccc(NC(=O)C(=O)NNC(=O)c2cccs2)cc1`: the inhibition was 39.1% (active).

In the case of `CCCCNC(=O)C1(O)c2ccccc2NC(=O)N1c1ccc(Cl)cc1` (stereo not given), the inhibition is 20.3%.

For the compound `CCC1Oc2ccccc2N(CC(=O)NCCCN2CCN(CC)CC2)C1=O` (stereo not given), the inhibition is -4.33%.

Turning to `Cc1ccc(N(C(=O)CNC(=O)c2ccco2)C(C(=O)NC2CCCC2)c2ccncc2)cc1` (stereo not given), the inhibition was -7.6%.

For the compound `COc1cccc(NC(=O)N2CCC(NC(=O)C(Cc3cccc(C)c3)NC(C)=O)CC2)c1` (stereo not given), the inhibition is 1.56%.

Consider `CC(C)(C)c1ccc(SCCc2ccncc2)cc1`, for which the inhibition is 69.1% (active).

`Cc1nc(SCC(=O)NC2CCCC2)[nH]c(=O)c1C`: the inhibition is -3%.

Turning to `CCC(=O)N1c2ccc(S(=O)(=O)NCc3ccco3)cc2CC1C` (stereo not given), the inhibition is 12.8%.

In the case of `Cc1ccc2c(c1)N(CC(=O)NCC1CCCO1)C(=O)CO2` (stereo not given), the inhibition was 40.5%.

Turning to `COc1ccc(CC(=O)NC2CCSc3ccccc32)cc1OC` (stereo not given), the inhibition was -2.96%.

As to `Cc1ccc2nc(-c3ccc(NC(=O)CN(C)S(=O)(=O)c4ccccc4)cc3)sc2c1`, the inhibition was 84.9% (active).

Turning to `Cc1cc(C)c2c3c(sc2n1)C(c1ccccc1)C(C#N)=C(N)O3` (stereo not given), the inhibition is 16.2%.

For the compound `O=C(NCc1ccc2c(c1)OCO2)c1ccc(Cl)s1`, the inhibition was 50.7%.

For the compound `Cc1ccc(C)c(NC(=O)CCC(=O)NNC(=O)c2cccs2)c1`, the inhibition was -2.76%.

For `CCC(C(=O)NC1CCCC1)N(C(=O)Cn1nnc(-c2ccc(C)o2)n1)c1ccc(OC)c(OC)c1` (stereo not given), the inhibition is -7.44%.

As to `O=c1cc(Cl)c2ccccc2n1-c1ccccc1`, the inhibition is -8.33%.

On to `CCCC(=O)Nc1nc2ccc(NC(=O)c3cccnc3)cc2s1`, for which the inhibition was 89.7%.

For the compound `CC(C)c1nnc(NC(=O)COC(=O)/C=C/c2ccc([N+](=O)[O-])cc2)s1`, the inhibition was -13.2%.

In the case of `O=S(=O)(c1ccc(Cl)cc1)c1nc(-c2ccccc2F)oc1NCCN1CCOCC1`, the inhibition is -6.01%.

Regarding `O=C1CC(c2ccccc2)=NN1c1ccc([N+](=O)[O-])cc1`, the inhibition is 55% (active).

As to `O=C1CCNCCN1[C@H](CO)Cc1ccccc1`, the inhibition was -8.58%.

On to `CCOC(=O)c1c(-c2ccccc2)oc2cc(Br)c(O)cc12`, for which the inhibition is -8.35%.

Turning to `CCOc1ccc(NC(=O)c2ccc(NC(=O)C3CCCO3)cc2)cc1` (stereo not given), the inhibition was 0.828%.

Consider `CCOC(=O)c1[nH]c2c(c1C)C(=O)CC(c1ccc(N(C)C)cc1)C2` (stereo not given), for which the inhibition is 2.86% (active).

Consider `O=C(O)C1CC=CC2CCN(C3CCCCC3)C(=O)C21` (stereo not given), for which the inhibition is -9.66%.

Take `CCn1cc(CCC(=O)NCc2ccc(F)cc2)c2ccccc21`: the inhibition was -4.61%.

Regarding `CCCCN1C(=O)/C(=C2/Sc3ccc(Cl)cc3N2CC)SC1=S`, the inhibition is 1.9%.

In the case of `O=C(CSc1nc(-c2ccco2)cc(C(F)(F)F)n1)NCc1cccs1`, the inhibition was -12.1%.

With `N#Cc1c(-c2ccccc2)nc(SCc2cccc(C(F)(F)F)c2)[nH]c1=O`, the inhibition is -1.96%.

With `COc1ccc(-c2nn(-c3ccccc3)cc2/C=C2/SC(=S)N(CCCC(=O)O)C2=O)c(C)c1`, the inhibition is -11.2%.

On to `O=C(O)c1ccc(N/N=C/c2ccc3ncccc3c2)cc1`, for which the inhibition was 45.9% (active).

For the compound `Cc1ccc(-c2noc(CSc3nnc(-c4ccncc4)n3-c3ccc(F)cc3)n2)cc1`, the inhibition was -6.83%.

Consider `Cc1nc(C)c(-c2csc(NCCc3ccccc3)n2)s1`, for which the inhibition is 13.4%.

Turning to `Nc1cc(N)nc(SCc2cccc(F)c2)n1`, the inhibition is 62.3% (active).

Consider `CC(C)CN(CC(C)C)C(=O)CN1c2cccc3cccc(c23)S1(=O)=O`, for which the inhibition is 2.89%.

Regarding `O=C(NCc1ccco1)c1cc2sccc2n1Cc1ccc(F)cc1`, the inhibition was 59.6%.

As to `Cc1nc2ccc(NC(=O)N3CCC(c4ccccc4)C3)cc2nc1C` (stereo not given), the inhibition was 2.35%.

With `O=C(NCc1ccco1)C(=O)c1cn(CC(=O)N2CCCCCC2)c2ccccc12`, the inhibition was 27.2%.

As for `CCC(O)CNc1nc(-n2nc(C)cc2C)nc2sc3c(c12)CC(C)(C)OC3` (stereo not given), the inhibition is -11.2%.

Regarding `Cc1cc(C)c(NC(=O)CN2CCCCCC2)c(C)c1`, the inhibition is 83.4% (active).

For `FC(F)(F)c1nnc2c3ccccc3c(Cl)nn12`, the inhibition is 5.58%.

Regarding `Cc1ccc(S(=O)(=O)/N=C(/Nc2ccccn2)c2ccc(Cl)cc2)cc1`, the inhibition was 31.5% (active).

On to `c1csc(-c2nc(-c3ccncc3)no2)c1`, for which the inhibition is 58.2% (active).

As for `CCOC(=O)C1CCCN(S(=O)(=O)c2ccc3c(c2)C(C)(C)C(=O)N3C)C1` (stereo not given), the inhibition was -10.9%.

Take `Nc1nnnn1/N=C/c1cc([N+](=O)[O-])ccc1O`: the inhibition was 19.7%.

With `CNC(=O)n1ccc(C(=O)N2CCCCC2)n1`, the inhibition is -5.37%.

With `COC(=O)CCC(=O)N1CCCC(CO)(Cc2ccccc2)C1` (stereo not given), the inhibition is 110% (active).

Regarding `Cc1coc2c1c(C)cc1oc(=O)c(CC(=O)NCC(=O)N[C@H](C(=O)O)C(C)C)c(C)c12`, the inhibition was -15%.

Turning to `Cn1c(CNc2nc(-c3ccccc3)cs2)nnc1SCC(=O)c1ccccc1`, the inhibition is -0.789%.

Take `COC(=O)c1ccccc1NC(=O)C1CCN(C(=O)N2CCOc3ccccc32)CC1`: the inhibition was 8.07%.

Take `Cc1ccc(S(=O)(=O)NCC(=O)N2CCOCCOCCOCCOCC2)cc1`: the inhibition was -2.1%.

As to `Cc1noc(C)c1-c1ccc2ncnc(NC(C)c3ccco3)c2c1` (stereo not given), the inhibition is 30.2%.

With `Cc1cc(C)cc(NC(=O)C2CCCN(S(=O)(=O)c3ccc4[nH]c(=O)ccc4c3)C2)c1` (stereo not given), the inhibition is 14.1%.

As for `Cc1c(OC(C)C(=O)N[C@@H](Cc2ccccc2)C(=O)O)ccc2c3c(c(=O)oc12)CCCC3` (stereo not given in full), the inhibition was -5.08%.

On to `CN(CC1CCCN(CCc2cccc(C(F)(F)F)c2)C1)C(=O)c1ccc2nc[nH]c2c1` (stereo not given), for which the inhibition is -2.32%.

For the compound `O=S(=O)(Oc1ccccc1C(=S)N1CCOCC1)c1ccc(Cl)cc1`, the inhibition is -36.2%.

Regarding `COc1ccc(C(=O)NC2CC2)cc1OC1CCN(Cc2ccc(SC)cc2)CC1`, the inhibition is -0.345%.
